The values below come from PubChem BioAssay AID1445 (SRMLSC, 2008).

Values joined by “and” are separate entries in the source; they are usually repeats but may differ in a detail not shown here. Equal entries are not always repeated. In all, about 220,000 compounds went through this assay and about 910 (0.41%) were called active.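 Rule for the calls: active = primary inhibition above the hit cutoff, then over 50% inhibition at one or more dose response concentrations (cut at about 23% in these data, passing the limit was not always enough); inconclusive = conflicting primary data, or primary hits not chosen for dose response; inactive = low primary inhibition, or under 50% at every dose.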 Shown is part of a subset that was picked to be rich in actives. Measured potencies and affinities stand elsewhere. Some structures have more than one record in an assay (separate samples or runs), and their calls can disagree.

The target in this test is Aminopeptidase N (Plasmodium falciparum (isolate 3D7)) (UniProt O96935). Nature of the test: P. falciparum M1AAP inhibitors, biochemical, fluorogenic H-Leu-NHMec substrate, 1536-well (AID 1445).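 Note: plate controls were DMSO full reaction for no effect and no enzyme background for full effect.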 As to conditions: recombinant M1AAP, H-Leu-NHMec fluorogenic kinetic assay; at 30 µM, stronger effect = higher value unless noted.
Chain of Aminopeptidase N (Plasmodium falciparum (isolate 3D7)) (O96935 whole entry, looked up): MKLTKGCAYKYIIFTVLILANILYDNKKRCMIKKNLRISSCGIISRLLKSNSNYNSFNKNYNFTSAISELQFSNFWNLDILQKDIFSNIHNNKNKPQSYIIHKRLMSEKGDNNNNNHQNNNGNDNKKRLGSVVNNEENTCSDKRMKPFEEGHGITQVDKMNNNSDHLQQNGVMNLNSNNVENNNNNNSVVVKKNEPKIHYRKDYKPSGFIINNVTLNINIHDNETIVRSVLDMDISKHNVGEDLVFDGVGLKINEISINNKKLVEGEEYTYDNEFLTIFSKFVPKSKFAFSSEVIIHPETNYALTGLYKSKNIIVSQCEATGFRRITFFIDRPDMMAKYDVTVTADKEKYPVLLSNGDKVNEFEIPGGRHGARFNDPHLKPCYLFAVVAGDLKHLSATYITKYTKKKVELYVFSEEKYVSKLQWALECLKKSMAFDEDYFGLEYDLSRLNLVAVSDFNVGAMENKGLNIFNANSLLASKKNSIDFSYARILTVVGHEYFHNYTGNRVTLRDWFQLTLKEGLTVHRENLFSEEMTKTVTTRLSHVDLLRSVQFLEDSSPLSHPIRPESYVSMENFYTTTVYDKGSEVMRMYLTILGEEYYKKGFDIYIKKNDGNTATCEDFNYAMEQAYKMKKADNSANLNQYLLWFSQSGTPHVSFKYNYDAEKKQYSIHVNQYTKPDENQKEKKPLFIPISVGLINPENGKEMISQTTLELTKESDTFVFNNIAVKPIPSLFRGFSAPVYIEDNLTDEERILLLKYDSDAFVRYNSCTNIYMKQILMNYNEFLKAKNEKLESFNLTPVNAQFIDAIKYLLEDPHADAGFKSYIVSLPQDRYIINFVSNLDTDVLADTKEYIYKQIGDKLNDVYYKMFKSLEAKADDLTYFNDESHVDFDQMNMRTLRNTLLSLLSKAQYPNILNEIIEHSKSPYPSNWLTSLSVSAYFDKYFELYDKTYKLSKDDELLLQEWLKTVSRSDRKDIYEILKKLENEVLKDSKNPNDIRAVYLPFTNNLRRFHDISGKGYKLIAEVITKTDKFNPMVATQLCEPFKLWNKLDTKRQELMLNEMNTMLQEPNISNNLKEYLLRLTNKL
The term inhibition denotes the relative decrease from the control value, in per cent. In the case of `O=C(NCc1cccs1)C1CCN(S(=O)(=O)N2CCCC2)CC1`, the inhibition is 4.08% (inactive).

`COC(=O)c1cc2sccc2n1CC(=O)N(C)c1ccccc1`: the inhibition is 4.58% (inactive).

For `O=C(Nc1cccc(O)c1)c1ccccc1[N+](=O)[O-]`, the inhibition is -3.03% (inactive).

As for `CCc1ccc(NC(=O)CSc2nc3n[nH]c(C)c3c(=N)n2-c2cccc(OC)c2)cc1`, the inhibition was 3.02% (inactive).

For `CCOc1ccc(N2CC(C(=O)Nc3ccc(S(=O)(=O)Nc4ncccn4)cc3)CC2=O)cc1` (centres undefined), the inhibition was 20.6% (inactive).

With `O=C(CCCCn1c(=O)[nH]c2ccccc2c1=O)NCCc1c[nH]c2ccccc12`, the inhibition is 3.37% (inactive).

`O=C(O)CCc1ccc(-c2ccccc2)n1NC(=O)c1cccs1`: the inhibition was 6.72% (inactive).

For `CCSc1nc2ccccc2n1CC(=O)N1CCOCC1`, the inhibition was 8.83% (inactive).

For the compound `O=C(NCc1cccs1)C1CCN(S(=O)(=O)c2cccc3nsnc23)CC1`, the inhibition was 6.27% (inactive).

Take `CCn1c(O)c(/C=N/N=C2CCCCC2)c2cc(C3=NNC(=O)CC3)ccc21`: the inhibition is 4.81% (inactive).

Consider `Cc1ccc2nc(N3C(=O)C(O)=C(C(=O)c4cc5ccccc5o4)C3c3cccs3)sc2c1` (centres undefined), for which the inhibition is 10.6% (inactive).

`N=C(N)N=Nc1c(O)[nH]c2ccc(Br)cc12`: the inhibition is 10.3% (inactive).

Consider `O=C(NCCc1ccc(Cl)cc1)C1CCN(S(=O)(=O)c2ccc(Br)s2)CC1`, for which the inhibition is 4.81% (inactive).

`Cc1ccc(CCNC(=O)c2cc(C)nn2-c2ccccc2)cc1`: the inhibition was 0.72% (inactive).

With `COc1ccc(C(=O)Nc2cccc(OC)c2)cc1`, the inhibition was 1.64% (inactive).

Consider `CC(C)N(CCc1ccncc1)C(=O)Nc1ccc(Cl)c(Cl)c1`, for which the inhibition is -5.52% (inactive).

Consider `O=C(O)c1cc(-c2ccco2)nc2ccc(Br)cc12`, for which the inhibition is 5.53% (inactive) and 27.5% (active).

With `CCS(=O)(=O)N1CCC(C(=O)NCc2ccc3c(c2)OCO3)CC1`, the inhibition is 21.3% (inactive).

Take `O=c1[nH]c(CN2CCN(c3ccc([N+](=O)[O-])cc3)CC2)nc2ccsc12`: the inhibition was 25.9% (active).

As to `C=CCOC(=O)c1cc(-c2ccc(/C=C3\C(=O)NC(=O)C(C#N)=C3C)o2)ccc1Cl`, the inhibition was 46.9% (active).

In the case of `CS(=O)(=O)N1CCC(C(=O)NCc2ccc(F)cc2)CC1`, the inhibition is 12.5% (inactive).

Turning to `CCOC(=O)c1c(C)c2c(n1C)CCC/C2=N\O`, the inhibition was 5.95% (inactive).

With `O=C(NCc1ccco1)c1nn2c(C(F)(F)F)cc(-c3cccs3)nc2c1Br`, the inhibition was 15.8% (inactive).

Regarding `CN(C)CCNC(=O)CN1C(=O)COc2ccc(C(C)(C)C)cc21`, the inhibition is 0.77% (inactive).

As for `O=C(CNC(=S)N(Cc1ccccc1)Cc1cccnc1)NCCc1ccccc1`, the inhibition was -4.94% (inactive).

Regarding `O=S(=O)(c1ccc(Cl)cc1)N(CCCN1CCOCC1)Cc1cccs1`, the inhibition is 2.6% (inactive).

For `C#CCOCCOCCOCCNc1nc(N2CCOCC2)nc(N2CCN(C(=O)[C@H]([C@@H](C)CC)n3cc(CCCCN)nn3)CC2)n1`, the inhibition was 0.08% (inactive).

Consider `O=C(CSc1nnc(Nc2ccccc2)s1)NCCN1C(=O)CSC1=O`, for which the inhibition was 0.85% (inactive).

For `CCOC(=O)c1c(-c2ccc(C)o2)csc1NC(=O)CSc1ncn[nH]1`, the inhibition was 0.41% (inactive).

For `CCN1C(=O)C2(C(C#N)=C(N)Oc3n[nH]c(-c4ccccc4)c32)c2ccccc21` (centres undefined), the inhibition is -4.58% (inactive).

On to `O=C(CSc1ccc(-c2ccccn2)nn1)c1ccc(F)cc1`, for which the inhibition was 1.12% (inactive).

`Cc1oc2cc([N+](=O)[O-])c(O)c([N+](=O)[O-])c2c1C(=O)c1ccc(Cl)cc1`: the inhibition was 16.5% (inactive).

For `Cc1sc(NC(=O)CSc2nnc(-c3ccccc3)o2)c(C#N)c1C`, the inhibition was 25% (active).

`CC12CC(NC(=O)N1Cc1ccccc1)c1ccccc1O2` (centres undefined): the inhibition was 25.3% (active).

Regarding `O=C(Nc1ccccc1)N1CCn2c1nc1ccccc12`, the inhibition is 3.81% (inactive).

With `CC1Cc2cc(/C(O)=C3\C(=O)C(=O)N(CCN(C)C)C3c3ccccc3F)ccc2O1` (centres undefined), the inhibition is -2.37% (inactive).

For the compound `Cc1cccc(NC(=O)N2CCCC2C(=O)Nc2ccccc2)c1` (centres undefined), the inhibition was 13.2% (inactive).

With `Cc1cc(C)n2nc(C(=O)NNC(=O)c3ccccc3)nc2n1`, the inhibition is 5.93% (inactive).

On to `CCOc1ccc(-c2nnc3ccc(SCC(=O)Nc4nc5ccccc5s4)nn23)cc1`, for which the inhibition was -0.15% (inactive).

As for `O=C(O)c1ccc(NS(=O)(=O)c2ccc3c(c2)OCCO3)cc1`, the inhibition is 7.45% (inactive).

On to `O=C(N/N=C/c1ccc(O)c(O)c1)C1c2ccccc2Oc2ccccc21`, for which the inhibition is 25.6% (active).

With `C/C=C/c1ccc(OCCCCOc2ccc(OC)cc2)c(OC)c1`, the inhibition was -1.18% (inactive).

Turning to `CCC(=O)N(C)CCc1cc2c(c(OC)c1/C=N/NC(=O)c1ccccc1O)OCO2`, the inhibition is -6.1% (inactive).

Turning to `Cc1nc2cc(NC(=O)c3ccc(N4C(=O)CCC4=O)cc3)ccc2s1`, the inhibition was -5.53% (inactive).

For `CC(C)(C)NC(=O)CSc1nnc(Cc2ccccc2)n1CC1CCCO1` (centres undefined), the inhibition was 2.88% (inactive).

Take `CCOC(=O)c1c(-c2ccc(F)cc2)csc1NC(=O)c1c(-c2ccccc2)noc1C`: the inhibition is 0.4% (inactive).

As for `NS(=O)(=O)c1ccc(CCNC(=O)COC(=O)CCc2ccccc2)cc1`, the inhibition is -2% (inactive).

For the compound `O=C(/C=C/c1cccs1)NC(=S)Nc1ccccc1`, the inhibition was 22% (inactive).

In the case of `CC(C)n1cc(/C=C2/SC(=O)N(CC(=O)N3CCCC3)C2=O)c2ccccc21`, the inhibition was 7.08% (inactive).

Take `Cc1c(C(=O)NCc2ccccn2)oc2ccc(S(=O)(=O)N3CCOCC3)cc12`: the inhibition was -1.02% (inactive).

For `O=C(O)CCC(=O)OC1CC2CCC1C2` (centres undefined), the inhibition was -3.14% (inactive).

`CCOC(=O)c1[nH]cnc1C(=O)Nc1ccc(C)cc1`: the inhibition is 2.53% (inactive).

Take `C=CCOc1ccc(C2c3c(oc4ccccc4c3=O)C(=O)N2CCCN2CCOCC2)cc1` (centres undefined): the inhibition is 24.2% (active).

As for `c1ccn2c(SCc3ccc4c(c3)OCO4)nnc2c1`, the inhibition is 3.07% (inactive).

For the compound `CC(=O)NN1C(=O)/C(=C\c2ccccc2)SC1=S`, the inhibition was 12.8% (inactive).

For the compound `O=C(O)CCCC(=O)Nc1cc([N+](=O)[O-])ccc1O`, the inhibition is 7.33% (inactive).

Take `CC/C(C)=C1\SC(N2CCN(c3cccc(C(F)(F)F)c3)CC2)=NC1=O`: the inhibition is -4.38% (inactive).

With `COc1cc(/C=C2\SC(N)=NC2=O)ccc1OCC(=O)Nc1ccc(C)cc1`, the inhibition is 10% (inactive).

In the case of `O=C(NCc1ccc2c(c1)OCO2)C1CCCN(S(=O)(=O)c2cccc3nonc23)C1` (centres undefined), the inhibition is 27.8% (active).

For `O=C(O)CSc1cc(NS(=O)(=O)c2cccc([N+](=O)[O-])c2)c2ccccc2c1O`, the inhibition is 19.8% (inactive).

Take `O=C1CCCc2oc3c(cc(NS(=O)(=O)c4ccc5c6c(cccc46)C(=O)N5)c4ccccc43)c21`: the inhibition was 3.6% (inactive).

As to `CC(Sc1nnc2ccccn12)C(=O)N1CCc2ccccc2C1` (centres undefined), the inhibition is 2.85% (inactive).

As to `COc1ccc(-c2nc(CSCC(=O)N3CCN(C)CC3)c(C)o2)cc1OC`, the inhibition was 1.38% (inactive).

For the compound `COc1cccc(C2c3[nH]c4ccccc4c3CCN2Cc2cccn2-c2ncccn2)c1` (centres undefined), the inhibition is 1.34% (inactive).

On to `Cc1ccc(S(=O)(=O)N2CCN(C(=O)CC(C)(C)C)CC2)cc1`, for which the inhibition was 3.77% (inactive).

Consider `O=c1cc(-c2ccccc2)c2ccc(O)c(CN3CCCCC3)c2o1`, for which the inhibition was 11.4% (inactive).

Turning to `O=C(O)CCC(=O)N1N=C(c2ccccc2)CC1c1ccc2nccnc2c1` (centres undefined), the inhibition was 12% (inactive).

On to `O=C1NC(=O)/C(=C\c2ccccc2OCc2ccccc2)S1`, for which the inhibition was 12.7% (inactive).

On to `CC(=O)NCc1cc(-c2nn(C)c(=O)c3ccccc23)ccc1C`, for which the inhibition is 12.1% (inactive).

As to `O=C(NCc1ccco1)c1cccc(F)c1`, the inhibition was 4.04% (inactive).

For the compound `Cc1ccc(S(=O)(=O)c2nc(NN(C)C)sc2Cl)cc1`, the inhibition is 2.25% (inactive).

With `O=C(CSc1nc2c(c(=O)[nH]1)CCCC2)Nc1ccc(Cl)cc1F`, the inhibition is -2.08% (inactive).

As to `CCCCn1c(C)csc1=Nc1cccnc1`, the inhibition was 4.71% (inactive).

`CCOc1cc(/C=N/NC(=O)c2ccc(-c3csc(Nc4ccc(C)cc4)n3)cc2)ccc1OCC(=O)O`: the inhibition was 14.3% (inactive).

In the case of `CCOC(CCn1c(SCC(=O)Nc2cc(C)on2)nc2ccccc2c1=O)OCC`, the inhibition was 4.19% (inactive).

With `COc1ccc(/C=C/C(=O)NC(=S)NNC(=O)c2cccnc2)cc1`, the inhibition was -8.48% (inactive).

As to `Fc1ccc(CN2CCSCC2)cc1Br`, the inhibition is 0.38% (inactive).

As to `CCOC(=O)c1cc(-c2ccc(/C=N\n3cnnc3)o2)ccc1Cl`, the inhibition is 3.07% (inactive).

Take `CC(C)c1ccc2oc(-c3ccc(N)cc3)nc2c1`: the inhibition is 4.91% (inactive).

For the compound `Cc1cccc(C)c1OCc1nc2ccccc2c(=O)n1/N=C/c1c[nH]c2ccccc12`, the inhibition is 5.57% (inactive).

On to `Cc1ccc(C(C(=O)NCc2ccco2)N(Cc2ccco2)C(=O)CNC(=O)c2ccco2)cc1` (centres undefined), for which the inhibition was 19.3% (inactive).

In the case of `N=c1c(C(=O)NCC2CCCO2)cc2c(=O)n3ccccc3nc2n1Cc1cccnc1` (centres undefined), the inhibition was 20% (inactive).

On to `CC(=O)Nc1ccc(S(=O)(=O)Oc2cccc(/C=C3\SC(N)=NC3=O)c2)cc1`, for which the inhibition is -0.74% (inactive).

Consider `COC(=O)c1c(C)oc2ccc(NS(=O)(=O)c3cccs3)cc12`, for which the inhibition was 6.82% (inactive).

On to `c1ccc(SCc2nc(-c3cccnc3)no2)cc1`, for which the inhibition was 2.83% (inactive).

For the compound `O=C(Nc1ccccn1)c1cccs1`, the inhibition is 3.97% (inactive).

For `O=C(N/N=C\c1ccc([N+](=O)[O-])o1)C1COc2ccccc2O1` (centres undefined), the inhibition was 15.2% (inactive).

In the case of `COc1ccc(N(C(=O)C(C)C)S(=O)(=O)c2ccc3c(c2)n(C)c(=O)n3C)cc1`, the inhibition is 4.01% (inactive).

In the case of `O=C(/C(=C/O)N=Nc1ccc(Cl)cc1)c1ccncc1`, the inhibition was 0.62% (inactive).

On to `Oc1ccccc1N=Nc1nc(-c2ccccc2)c(-c2ccccc2)[nH]1`, for which the inhibition was -7.75% (inactive).

Regarding `Cc1ccc(CN2C(=O)N/C(=C/c3ccc(-c4ccc(C(=O)O)cc4)o3)C2=O)cc1`, the inhibition was 6.65% (inactive).

As to `CCOc1ccc(S(=O)(=O)N(CC(=O)N/N=C/c2ccc(-c3ccc([N+](=O)[O-])cc3)o2)c2ccccc2)cc1`, the inhibition is 15.9% (inactive).

For the compound `Cc1cccc(OCC(=O)NCC(=O)N/N=C/c2cccnc2)c1`, the inhibition was 8.13% (inactive).

`FC(F)(F)c1cc(-c2cccs2)nc2ncnn12`: the inhibition was 14.3% (inactive).
